Binding signal data for one sequence are collected here from PMC7862700, “An all-to-all approach to the identification of sequence-specific readers for epigenetic DNA modifications on cytosine”.

Common to all, as to assay: DAPPL (digital affinity profiling via proximity ligation, sequencing); 10 mM Tris-HCl pH 7.5, 50 mM NaCl, 1 mM DTT, 4% glycerol, room temperature, 30 min; GST-TFs on glutathione beads, 16-mer random dsDNA library, 0.1% formaldehyde crosslink after washing; high values mean tight binding
One experiment has as its target T1, FEV (Homo sapiens, UniProt Q99581 1-238).
T1 sequence: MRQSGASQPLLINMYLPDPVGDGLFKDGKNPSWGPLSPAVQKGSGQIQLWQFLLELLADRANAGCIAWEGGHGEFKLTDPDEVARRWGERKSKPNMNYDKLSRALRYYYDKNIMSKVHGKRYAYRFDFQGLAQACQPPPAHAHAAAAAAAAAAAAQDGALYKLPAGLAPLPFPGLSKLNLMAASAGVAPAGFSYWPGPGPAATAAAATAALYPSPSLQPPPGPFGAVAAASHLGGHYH
Particulars: protein: recombinant; tags: N-terminal GST; dsDNA, one strand shown. The essentials: (§1)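 A tag-only sample was pooled with DNA-barcoded human transcription factors that had been expressed in yeast as GST fusions and captured on glutathione beads. The pools were incubated for 30 min at room temperature with 200 nmole of a random double-stranded 16-mer DNA library in Tris/NaCl/DTT/glycerol buffer, then washed, crosslinked with 0.1% formaldehyde, proximity-ligated (BsaI/T4 ligase, 1 h, 37 °C), PCR-amplified and sequenced on an Illumina NextSeq500. Binding signal is each hexamer's read frequency for a factor divided by its frequency for the tag-only sample.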

The target in the next experiment is ETV5 (Homo sapiens, UniProt P41161 1-510). Particulars: protein: recombinant; tags: N-terminal GST; dsDNA, one strand shown. In short, it runs like this: as §1
ETV5, sequence (P41161 whole entry): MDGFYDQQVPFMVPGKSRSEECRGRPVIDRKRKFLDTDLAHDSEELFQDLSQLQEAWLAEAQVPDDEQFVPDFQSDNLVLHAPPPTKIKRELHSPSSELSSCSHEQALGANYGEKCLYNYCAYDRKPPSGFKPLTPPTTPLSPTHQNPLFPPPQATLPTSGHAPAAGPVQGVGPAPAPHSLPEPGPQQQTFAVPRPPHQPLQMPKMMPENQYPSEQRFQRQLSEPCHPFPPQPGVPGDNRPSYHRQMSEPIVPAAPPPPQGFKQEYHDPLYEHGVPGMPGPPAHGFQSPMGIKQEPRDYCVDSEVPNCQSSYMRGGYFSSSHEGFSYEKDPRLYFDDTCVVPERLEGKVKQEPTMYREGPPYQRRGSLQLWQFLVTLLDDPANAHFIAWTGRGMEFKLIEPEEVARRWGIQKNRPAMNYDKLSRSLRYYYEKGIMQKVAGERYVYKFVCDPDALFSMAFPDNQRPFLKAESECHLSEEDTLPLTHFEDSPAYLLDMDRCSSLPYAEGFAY
A further experiment has as its target HSF1 (Homo sapiens, UniProt Q00613 1-529). The following applies: protein: recombinant; tags: N-terminal GST; chain copies: 3; dsDNA, one strand shown. The essentials:
as §1

A further experiment addresses T2, SPIC (Homo sapiens, UniProt Q8N5J4 1-248).
T2 sequence: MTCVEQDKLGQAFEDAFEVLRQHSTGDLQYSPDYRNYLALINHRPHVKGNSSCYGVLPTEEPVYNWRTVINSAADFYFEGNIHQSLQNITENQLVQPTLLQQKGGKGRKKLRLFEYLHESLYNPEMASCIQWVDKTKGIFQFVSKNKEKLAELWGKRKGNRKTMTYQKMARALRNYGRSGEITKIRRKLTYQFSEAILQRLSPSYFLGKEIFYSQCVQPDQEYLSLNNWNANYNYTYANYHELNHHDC
Particulars: protein: recombinant; tags: N-terminal GST; dsDNA, one strand shown. The essentials:
as §1

For the next experiment, the target named is ELF4 (Homo sapiens, UniProt Q99607 1-663). Particulars: protein: recombinant; tags: N-terminal GST; dsDNA, one strand shown. The essentials: as §1
ELF4, sequence (Q99607 whole entry): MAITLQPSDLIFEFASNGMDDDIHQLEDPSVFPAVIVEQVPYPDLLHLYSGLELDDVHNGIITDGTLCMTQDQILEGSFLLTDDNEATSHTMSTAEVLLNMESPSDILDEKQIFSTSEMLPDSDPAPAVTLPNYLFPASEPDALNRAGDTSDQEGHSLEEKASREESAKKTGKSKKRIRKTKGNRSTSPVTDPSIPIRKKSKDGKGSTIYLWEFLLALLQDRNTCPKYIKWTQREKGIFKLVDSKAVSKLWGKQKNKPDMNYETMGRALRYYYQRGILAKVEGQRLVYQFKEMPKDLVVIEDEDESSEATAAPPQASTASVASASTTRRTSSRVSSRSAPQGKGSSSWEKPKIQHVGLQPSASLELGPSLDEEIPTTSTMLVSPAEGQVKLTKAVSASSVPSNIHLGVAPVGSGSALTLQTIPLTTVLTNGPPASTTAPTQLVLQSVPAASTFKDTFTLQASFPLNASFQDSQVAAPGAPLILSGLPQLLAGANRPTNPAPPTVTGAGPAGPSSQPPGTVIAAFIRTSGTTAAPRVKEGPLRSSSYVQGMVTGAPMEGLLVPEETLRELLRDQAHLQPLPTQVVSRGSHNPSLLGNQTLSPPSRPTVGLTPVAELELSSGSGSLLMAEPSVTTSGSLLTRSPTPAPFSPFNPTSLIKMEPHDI
A further experiment deals with T3, ELK4 (Homo sapiens, UniProt P28324-2 1-405).
T3 sequence: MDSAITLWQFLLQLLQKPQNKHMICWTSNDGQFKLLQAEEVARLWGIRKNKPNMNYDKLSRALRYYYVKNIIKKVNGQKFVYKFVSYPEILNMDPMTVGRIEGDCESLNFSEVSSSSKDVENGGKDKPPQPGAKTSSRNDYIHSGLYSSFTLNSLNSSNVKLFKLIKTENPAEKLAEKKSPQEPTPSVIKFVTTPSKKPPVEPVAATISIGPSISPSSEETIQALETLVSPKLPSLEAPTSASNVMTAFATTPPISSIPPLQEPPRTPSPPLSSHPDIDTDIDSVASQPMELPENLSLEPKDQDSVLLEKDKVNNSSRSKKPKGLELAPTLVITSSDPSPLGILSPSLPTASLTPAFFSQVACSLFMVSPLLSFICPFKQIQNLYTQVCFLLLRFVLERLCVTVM
The following applies: protein: recombinant; tags: N-terminal GST; dsDNA, one strand shown. The essentials: as §1

The next experiment deals with T4, ETV2 (Homo sapiens, UniProt O00321 1-342).
T4 sequence: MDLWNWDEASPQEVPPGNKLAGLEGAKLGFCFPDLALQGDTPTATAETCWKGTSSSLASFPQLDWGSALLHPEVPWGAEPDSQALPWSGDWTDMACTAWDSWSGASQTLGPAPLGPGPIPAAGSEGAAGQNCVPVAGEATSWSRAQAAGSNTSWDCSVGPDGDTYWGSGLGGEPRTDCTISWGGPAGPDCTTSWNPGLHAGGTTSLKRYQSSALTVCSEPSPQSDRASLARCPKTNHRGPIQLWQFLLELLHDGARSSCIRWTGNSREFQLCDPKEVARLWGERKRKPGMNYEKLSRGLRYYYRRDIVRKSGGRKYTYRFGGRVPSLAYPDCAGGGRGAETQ
The following applies: protein: recombinant; tags: N-terminal GST; dsDNA, one strand shown. The essentials: as §1

Another experiment has as its target T5, ELF3 (Homo sapiens, UniProt P78545 1-371).
T5 sequence: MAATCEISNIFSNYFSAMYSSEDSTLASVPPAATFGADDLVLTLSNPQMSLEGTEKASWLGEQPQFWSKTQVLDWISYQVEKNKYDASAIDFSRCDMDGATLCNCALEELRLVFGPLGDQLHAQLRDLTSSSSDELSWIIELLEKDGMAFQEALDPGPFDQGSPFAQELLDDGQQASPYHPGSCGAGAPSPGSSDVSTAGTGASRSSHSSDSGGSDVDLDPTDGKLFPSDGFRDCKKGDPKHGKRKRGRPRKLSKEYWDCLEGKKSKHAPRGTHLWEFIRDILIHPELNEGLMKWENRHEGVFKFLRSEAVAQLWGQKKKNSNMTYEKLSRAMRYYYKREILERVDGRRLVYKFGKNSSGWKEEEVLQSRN
Particulars: protein: recombinant; tags: N-terminal GST; dsDNA, one strand shown. In short, it runs like this: as §1

The next experiment has as its target CRX (Homo sapiens, UniProt O43186 1-299). The following applies: protein: recombinant; tags: N-terminal GST; dsDNA, one strand shown. In short, it runs like this: as §1
A further experiment deals with ETV1 (Homo sapiens, UniProt P50549 1-477). Particulars: protein: recombinant; tags: N-terminal GST; dsDNA, one strand shown. In short, it runs like this:
as §1

The target of another experiment is T6, ERF (Homo sapiens, UniProt P50548 1-548).
T6 sequence: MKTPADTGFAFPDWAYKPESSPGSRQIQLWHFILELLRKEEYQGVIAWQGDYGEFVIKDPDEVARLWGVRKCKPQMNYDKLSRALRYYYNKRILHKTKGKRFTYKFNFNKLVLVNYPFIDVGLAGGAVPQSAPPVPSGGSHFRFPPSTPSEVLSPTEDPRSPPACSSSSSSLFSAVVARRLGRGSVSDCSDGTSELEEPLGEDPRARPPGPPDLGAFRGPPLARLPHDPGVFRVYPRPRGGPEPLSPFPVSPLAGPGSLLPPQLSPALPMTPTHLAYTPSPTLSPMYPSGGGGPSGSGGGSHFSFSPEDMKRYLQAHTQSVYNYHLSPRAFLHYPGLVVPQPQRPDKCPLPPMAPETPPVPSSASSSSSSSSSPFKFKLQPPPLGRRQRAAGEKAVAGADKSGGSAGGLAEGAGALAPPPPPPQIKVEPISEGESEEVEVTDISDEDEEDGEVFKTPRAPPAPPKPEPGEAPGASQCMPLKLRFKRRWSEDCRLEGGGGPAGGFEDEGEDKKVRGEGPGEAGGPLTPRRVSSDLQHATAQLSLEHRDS
The following applies: protein: recombinant; tags: N-terminal GST; dsDNA, one strand shown. The essentials: as §1

The next experiment addresses T7, ETV3L (Homo sapiens, UniProt Q6ZN32 1-361).
T7 sequence: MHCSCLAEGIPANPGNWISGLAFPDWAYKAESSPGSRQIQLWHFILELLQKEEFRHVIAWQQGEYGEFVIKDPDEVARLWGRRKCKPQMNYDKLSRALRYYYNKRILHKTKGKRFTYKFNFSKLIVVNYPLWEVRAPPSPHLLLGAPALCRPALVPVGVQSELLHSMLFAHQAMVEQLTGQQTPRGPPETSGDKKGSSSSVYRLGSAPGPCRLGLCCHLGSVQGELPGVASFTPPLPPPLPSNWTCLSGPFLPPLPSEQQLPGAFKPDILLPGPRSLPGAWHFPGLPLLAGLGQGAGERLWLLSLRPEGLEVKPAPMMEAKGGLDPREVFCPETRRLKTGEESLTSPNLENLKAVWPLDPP
The following applies: protein: recombinant; tags: N-terminal GST; dsDNA, one strand shown. In short, it runs like this: as §1

The next experiment has as its target T8, ETS2 (Homo sapiens, UniProt P15036 1-469).
T8 sequence: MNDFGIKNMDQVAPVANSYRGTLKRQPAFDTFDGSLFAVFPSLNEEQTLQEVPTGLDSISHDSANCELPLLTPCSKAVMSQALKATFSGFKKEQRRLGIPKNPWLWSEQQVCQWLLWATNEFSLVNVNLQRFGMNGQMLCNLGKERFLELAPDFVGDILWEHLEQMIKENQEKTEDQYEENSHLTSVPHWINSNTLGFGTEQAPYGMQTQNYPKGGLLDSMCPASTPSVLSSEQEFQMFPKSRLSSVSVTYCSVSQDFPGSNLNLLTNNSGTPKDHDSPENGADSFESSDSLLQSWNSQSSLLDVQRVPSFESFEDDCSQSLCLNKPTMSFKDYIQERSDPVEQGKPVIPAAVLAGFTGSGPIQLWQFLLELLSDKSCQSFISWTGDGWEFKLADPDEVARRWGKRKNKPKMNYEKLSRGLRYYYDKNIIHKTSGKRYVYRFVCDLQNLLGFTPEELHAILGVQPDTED
The following applies: protein: recombinant; tags: N-terminal GST; dsDNA, one strand shown. The essentials: as §1

Another experiment deals with T9, SPDEF (Homo sapiens, UniProt O95238 1-335).
T9 sequence: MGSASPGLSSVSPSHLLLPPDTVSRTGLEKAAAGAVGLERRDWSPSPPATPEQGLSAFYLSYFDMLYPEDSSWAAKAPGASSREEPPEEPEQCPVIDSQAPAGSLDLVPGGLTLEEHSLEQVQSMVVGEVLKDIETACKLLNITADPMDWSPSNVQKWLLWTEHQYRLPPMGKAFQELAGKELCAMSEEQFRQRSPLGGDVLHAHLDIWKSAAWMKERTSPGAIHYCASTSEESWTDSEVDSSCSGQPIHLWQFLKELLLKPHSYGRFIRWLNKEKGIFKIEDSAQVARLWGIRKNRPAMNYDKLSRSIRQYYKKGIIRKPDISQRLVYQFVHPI
Particulars: protein: recombinant; tags: N-terminal GST; dsDNA, one strand shown. In short, it runs like this:
as §1

For the next experiment, the target named is T10, ETV7 (Homo sapiens, UniProt Q9Y603 1-341).
T10 sequence: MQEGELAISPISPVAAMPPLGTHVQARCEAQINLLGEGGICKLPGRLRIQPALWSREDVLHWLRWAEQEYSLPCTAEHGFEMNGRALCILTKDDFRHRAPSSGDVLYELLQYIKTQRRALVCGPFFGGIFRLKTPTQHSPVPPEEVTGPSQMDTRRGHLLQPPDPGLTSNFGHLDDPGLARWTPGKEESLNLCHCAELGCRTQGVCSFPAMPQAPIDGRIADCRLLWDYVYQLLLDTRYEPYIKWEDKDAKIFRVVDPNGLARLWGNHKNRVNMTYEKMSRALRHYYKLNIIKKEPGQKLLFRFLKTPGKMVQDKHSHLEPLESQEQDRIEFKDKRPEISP
The following applies: protein: recombinant; tags: N-terminal GST; dsDNA, one strand shown. In short, it runs like this: as §1

A further experiment deals with T11, ELF5 (Homo sapiens, UniProt Q9UKW6-2 1-255).
T11 sequence: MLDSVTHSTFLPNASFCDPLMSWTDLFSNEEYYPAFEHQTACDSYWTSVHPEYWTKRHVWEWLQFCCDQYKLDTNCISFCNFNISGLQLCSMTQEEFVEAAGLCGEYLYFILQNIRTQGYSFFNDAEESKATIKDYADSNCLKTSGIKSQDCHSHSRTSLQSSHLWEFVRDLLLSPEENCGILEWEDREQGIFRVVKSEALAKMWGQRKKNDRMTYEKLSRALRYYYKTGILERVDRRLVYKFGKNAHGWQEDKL
Particulars: protein: recombinant; tags: N-terminal GST; dsDNA, one strand shown. The essentials:
as §1

A further experiment addresses T12, ETV3 (Homo sapiens, UniProt P41162-2 1-143).
T12 sequence: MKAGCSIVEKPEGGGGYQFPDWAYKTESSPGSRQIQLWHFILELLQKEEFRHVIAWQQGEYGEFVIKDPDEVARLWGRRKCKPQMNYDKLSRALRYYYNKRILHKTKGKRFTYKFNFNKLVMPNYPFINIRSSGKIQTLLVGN
Particulars: protein: recombinant; tags: N-terminal GST; dsDNA, one strand shown. In short, it runs like this:
as §1

For another experiment, the target named is ETV6 (Homo sapiens, UniProt P41212 1-452). The following applies: protein: recombinant; tags: N-terminal GST; dsDNA, one strand shown. In short, it runs like this:
as §1

CRX, sequence (O43186 whole entry): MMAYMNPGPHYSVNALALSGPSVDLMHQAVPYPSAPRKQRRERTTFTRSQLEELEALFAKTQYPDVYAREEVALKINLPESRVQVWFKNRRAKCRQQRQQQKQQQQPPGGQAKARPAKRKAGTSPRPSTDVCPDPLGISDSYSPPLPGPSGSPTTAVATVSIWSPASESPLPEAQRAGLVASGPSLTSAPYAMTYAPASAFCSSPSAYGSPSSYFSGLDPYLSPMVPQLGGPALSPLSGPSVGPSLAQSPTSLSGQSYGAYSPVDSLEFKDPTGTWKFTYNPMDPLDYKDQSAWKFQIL
HSF1, sequence (Q00613 whole entry): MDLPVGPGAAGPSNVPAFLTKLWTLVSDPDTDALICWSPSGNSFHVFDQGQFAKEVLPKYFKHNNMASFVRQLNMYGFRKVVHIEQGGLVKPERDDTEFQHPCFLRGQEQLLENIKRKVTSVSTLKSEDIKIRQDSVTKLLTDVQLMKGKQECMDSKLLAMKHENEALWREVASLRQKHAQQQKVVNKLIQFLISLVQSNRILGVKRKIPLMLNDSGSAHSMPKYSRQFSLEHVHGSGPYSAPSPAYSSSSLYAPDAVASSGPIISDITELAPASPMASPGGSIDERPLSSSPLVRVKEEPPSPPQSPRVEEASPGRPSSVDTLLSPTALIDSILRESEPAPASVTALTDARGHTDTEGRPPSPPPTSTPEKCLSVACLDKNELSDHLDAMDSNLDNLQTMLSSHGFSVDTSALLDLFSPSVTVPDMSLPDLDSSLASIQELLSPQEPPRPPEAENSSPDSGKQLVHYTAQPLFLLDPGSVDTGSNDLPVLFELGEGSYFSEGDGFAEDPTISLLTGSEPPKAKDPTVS
ETV1, sequence (P50549 whole entry): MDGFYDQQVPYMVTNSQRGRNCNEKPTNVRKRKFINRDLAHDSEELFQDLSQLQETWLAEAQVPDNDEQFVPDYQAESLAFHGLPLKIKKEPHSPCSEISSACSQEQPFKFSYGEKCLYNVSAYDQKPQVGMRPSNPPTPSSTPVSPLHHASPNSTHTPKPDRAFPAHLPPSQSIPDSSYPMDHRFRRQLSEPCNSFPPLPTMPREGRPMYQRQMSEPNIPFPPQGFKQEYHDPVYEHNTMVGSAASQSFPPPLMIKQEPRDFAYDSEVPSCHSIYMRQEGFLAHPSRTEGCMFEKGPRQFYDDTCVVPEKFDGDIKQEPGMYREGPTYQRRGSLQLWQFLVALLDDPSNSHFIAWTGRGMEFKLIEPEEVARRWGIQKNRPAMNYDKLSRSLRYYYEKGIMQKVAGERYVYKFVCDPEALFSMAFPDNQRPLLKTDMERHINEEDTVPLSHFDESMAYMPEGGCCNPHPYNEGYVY
ETV6, sequence (P41212 whole entry): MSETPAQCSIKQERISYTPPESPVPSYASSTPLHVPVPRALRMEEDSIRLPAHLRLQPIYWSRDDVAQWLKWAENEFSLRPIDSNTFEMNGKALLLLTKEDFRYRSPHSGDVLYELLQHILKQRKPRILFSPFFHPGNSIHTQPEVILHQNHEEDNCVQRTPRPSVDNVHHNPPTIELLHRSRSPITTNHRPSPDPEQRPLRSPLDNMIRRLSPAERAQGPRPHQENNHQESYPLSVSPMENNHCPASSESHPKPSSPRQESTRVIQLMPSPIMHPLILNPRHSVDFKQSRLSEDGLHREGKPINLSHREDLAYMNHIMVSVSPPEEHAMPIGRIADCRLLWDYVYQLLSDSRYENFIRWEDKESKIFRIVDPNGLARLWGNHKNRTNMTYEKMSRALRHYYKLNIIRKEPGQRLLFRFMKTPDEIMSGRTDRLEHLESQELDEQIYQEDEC

TTACAA: the binding signal is 1.12 fold enrichment (6-mer frequency, TF over GST control) with FEV; 1.1 fold enrichment (6-mer frequency, TF over GST control) in the experiment with ETV5; 1.31 fold enrichment (6-mer frequency, TF over GST control) in the experiment with HSF1; 1.12 fold enrichment (6-mer frequency, TF over GST control) in the experiment with SPIC; 1.12 fold enrichment (6-mer frequency, TF over GST control) with ELF4; 1.24 fold enrichment (6-mer frequency, TF over GST control) with ELK4. Besides, the binding signal with ETV2 is 1.09 fold enrichment (6-mer frequency, TF over GST control); in the experiment with ELF3, 1.22 fold enrichment (6-mer frequency, TF over GST control); with CRX it was 1.77 fold enrichment (6-mer frequency, TF over GST control); with ETV1 it was 1.18 fold enrichment (6-mer frequency, TF over GST control); with ERF, 1.23 fold enrichment (6-mer frequency, TF over GST control); in the experiment with ETV3L it was 1.1 fold enrichment (6-mer frequency, TF over GST control). Also, the binding signal with ETS2 is 1.16 fold enrichment (6-mer frequency, TF over GST control); in the experiment with SPDEF, 1.22 fold enrichment (6-mer frequency, TF over GST control); with ETV7 it was 1.11 fold enrichment (6-mer frequency, TF over GST control); with ELF5, 1.17 fold enrichment (6-mer frequency, TF over GST control); with ETV3, 1.08 fold enrichment (6-mer frequency, TF over GST control); with ETV6, 1.09 fold enrichment (6-mer frequency, TF over GST control).
